Source: PubChem BioAssay (Tox21)
Results filed as inconclusive are left out. Active and inactive are the calls of the source. Unless noted, calls follow the shape of the dose curve; as a rule, active = well fitted curve in the direction sought with a large enough effect in the repeat runs; inconclusive = weak or mixed curves; inactive = no such curve, though single readings can be large; an effect the other way counts as inactive or inconclusive.

Experiments:
[1] = target: Thyrotropin-releasing hormone receptor (Homo sapiens) (UniProt P34981); assay: qHTS assay to identify small molecule agonists of the thyrotropin-releasing hormone receptor (TRHR) signaling pathway (AID 1346891; calls by dose curve;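 also: HEK293 cells expressing TRHR with calcium dye readout; series mostly up to about 58 µM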)
Procedure, shortened: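 Agonist-mode calcium mobilisation screen: TRHR-transfected HEK293 cells cultured overnight (18 h), dye-loaded for 2 h at 37 °C, exposed to compounds, and monitored by fluorescence for 3 min.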

[2] = Human pregnane X receptor (PXR) small molecule agonists, qHTS cell viability counter screen (AID 1346977); also: nearly all actives have a fitted effect of over 50% in size
Procedure, shortened: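 Measures live-cell protease fluorescence (CellTiter-Fluor) in PXR-Luc HepG2 cells treated 24hr with compounds at 37C. Cells had 5hr to attach before pin transfer of DMSO solutions.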

[3] = Caspase-3/7 induction in HepG2 cells by small molecules, qHTS assay (AID 1346978); also: nearly all actives have a fitted effect of over 15% in size
Procedure, shortened: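 Caspase-3/7 induction was measured by Caspase-Glo 3/7 luminescence (30 min, room temperature) after a 17 hr compound exposure of wild-type HepG2 cells seeded at 2,000 per well and pre-incubated 5 hr.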

[4] = Caspase-3/7 induction in CHO-K1 cells by small molecules, qHTS cell viability counter screen (AID 1346979); also: nearly all actives have a fitted effect of over 35% in size
Procedure, shortened: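 In the same wells as the caspase read, viability of compound-treated wild-type CHO-K1 cells was assessed using CellTiter-Fluor, added after 16hr at 37C and measured by fluorescence following 1hr further incubation.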

[5] = Caspase-3/7 induction in CHO-K1 cells by small molecules, qHTS assay (AID 1346980); also: nearly all actives have a fitted effect of over 15% in size
Procedure, shortened: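 Luminescent Caspase-Glo 3/7 read (30min, room temperature) quantified apoptosis induction. Cells were wild-type CHO-K1, treated with compound for 17hr at 37 C and 5% CO2.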

[6] = Caspase-3/7 induction in HepG2 cells by small molecules, qHTS cell viability counter screen (AID 1346981); also: series mostly up to about 92 µM; nearly all actives have a fitted effect of over 30% in size
Procedure, shortened: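 Wild-type HepG2 cells, 2,000/well, settled 5 hr at 37 C, 5% CO2 before compound addition. Viability read by CellTiter-Fluor fluorescence, reagent added after 16 hr compound exposure, then 1 hr at 37C, in the same wells as the caspase read.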

[7] = target: Nuclear receptor subfamily 1 group I member 2 (Homo sapiens) (UniProt O75469); assay: Human pregnane X receptor (PXR) small molecule agonists, qHTS assay (AID 1346982); also: nearly all actives have a fitted effect of over 35% in size; also: potency is read from the fitted curve at half-maximal effect
Procedure, shortened: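 PXR-Luc HepG2 reporter cells (CYP3A4-driven luciferase) in 5% charcoal-stripped FBS medium, plated 5 h before compound addition, then treated 24 h at 37C. Luciferase read by ONE-Glo luminescence after 30 min at room temperature.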

[8] = target: Nuclear receptor subfamily 1 group I member 2 (Homo sapiens) (UniProt O75469); assay: CYP3A4 induction through human pregnane X receptor (PXR) by small molecules, qHTS assay (AID 1346984); also: nearly all actives have a fitted effect of over 40% in size
Procedure, shortened: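 DPX-2 HepG2 cells carrying a PXR response element and CYP3A4-promoter luciferase construct, treated with compounds 24 hr at 37C. Then P450-Glo CYP3A4 Luciferin-IPA substrate (3uM final) for 3 hr at 37C, One-Glo added, luminescence read.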

[9] = target: Nuclear receptor subfamily 1 group I member 2 (Homo sapiens) (UniProt O75469); assay: Human pregnane X receptor (PXR) activation by small molecules, qHTS assay (AID 1346985); also: nearly all actives have a fitted effect of over 40% in size; also: potency is read from the fitted curve at half-maximal effect
Procedure, shortened: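 DPX-2 cells (HepG2 co-transfected with a PXR response element and a CYP3A4-promoter luciferase construct) were seeded at 2,000 per well, rested 5 hr at 37C, then exposed to DMSO-dissolved compounds for 24 hr. Activation was read as luciferase luminescence.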

[10] = target: Cytochrome P450 2D6 (Homo sapiens) (UniProt P10635); assay: Cytochrome P450 Family 2 Subfamily D Member 6 (CYP2D6) small molecule antagonists: luciferase reporter qHTS assay (AID 1671196); also: nearly all actives have a fitted effect of over 50% in size; also: potency is read from the fitted curve at half-maximal effect; as to activity change, negative = inhibition: series mostly up to about 120 µM
Procedure, shortened: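 Cell-free P450-Glo system: CYP2D6 with proluciferin substrate was pre-incubated with compound for 10 min, then reacted with NADPH regeneration for 1 h at room temperature. Luciferin product was detected after 20 min, and data were reported as relative luminescence units.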

[11] = target: Cytochrome P450 2C19 (Homo sapiens) (UniProt P33261); assay: Cytochrome P450 Family 2 Subfamily C Member 19 (CYP2C19) small molecule antagonists: luciferase reporter qHTS assay (AID 1671197); also: nearly all actives have a fitted effect of over 65% in size; also: potency is read from the fitted curve at half-maximal effect; as to activity change, negative = inhibition: series mostly up to about 120 µM
Procedure, shortened: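 Light output is proportional to CYP2C19 activity: proluciferin substrate is converted to luciferin, then detected by a luciferin detection reagent that also stops the 1 h, 37C NADPH-driven reaction. Ketoconazole serves as positive control.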

[12] = target: Cytochrome P450 2C9 (Homo sapiens) (UniProt P11712); assay: Cytochrome P450 Family 2 Subfamily C Member 9 (CYP2C9) small molecule antagonists: luciferase reporter qHTS assay (AID 1671198); also: nearly all actives have a fitted effect of over 50% in size; also: potency is read from the fitted curve at half-maximal effect; as to activity change, negative = inhibition: series mostly up to about 120 µM
Procedure, shortened: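 Enzyme-substrate mix preincubated with compound 10 min at room temperature; reaction started with NADPH regeneration solution, 1 h 37C. Luminescent luciferin product read after 20 min detection reagent.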

[13] = target: Cytochrome P450 1A2 (Homo sapiens) (UniProt P05177); assay: Cytochrome P450 Family 1 Subfamily A Member 2 (CYP1A2) small molecule antagonists: luciferase reporter qHTS assay (AID 1671199); also: nearly all actives have a fitted effect of over 50% in size; also: potency is read from the fitted curve at half-maximal effect; as to activity change, negative = inhibition: series mostly up to about 120 µM
Procedure, shortened: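 P450-Glo CYP1A2 enzyme–proluciferin substrate mix with compound 10 min at room temperature, then NADPH regeneration 1 h at room temperature. Luciferin detection reagent added, luminescence read after 20 min; furafylline positive control.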

[14] = target: Voltage-gated inwardly rectifying potassium channel KCNH2 (Homo sapiens) (UniProt Q12809); assay: Human Ether-a-go-go-Related Gene (hERG) channel small molecule antagonists: fluorescence cell-based qHTS assay (AID 1671200); also: nearly all actives have a fitted effect of over 50% in size; also: potency is read from the fitted curve at half-maximal effect;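 as to activity change, negative = inhibition: hERG-expressing U2OS cells given a thallium stimulus after FluxOR II dye loading; series mostly up to about 77 µM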
Procedure, shortened: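 Quantitative HTS in hERG-U2OS cells: thallium entry through the channel reports activity, read as continuous 480/540 nm fluorescence over 2 min after stimulus addition.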

[15] = target: Cytochrome P450 3A4 (Homo sapiens) (UniProt P08684); assay: Cytochrome P450 Family 3 Subfamily A Member 4 (CYP3A4) small molecule antagonists: luciferase reporter qHTS assay (AID 1671201)
Procedure, shortened: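 Inhibition of CYP3A4 is measured as loss of light: the enzyme converts a proluciferin substrate to luciferin, detected luminescently. Reaction ran 1 h at room temperature with NADPH regeneration after a 10 min compound preincubation.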

[16] = target: Nuclear receptor subfamily 1 group I member 2 (Rattus norvegicus) (UniProt Q9R1A7); assay: Rat pregnane X receptor (rPXR) activation by small molecules, qHTS assay (AID 1346983); details: rPXR luciferase reporter cells, One-Glo luminescence, 24 h; max activation: active compounds read high; also: nearly all actives have a fitted effect of over 20% in size; also: potency is read from the fitted curve at half-maximal effect
Procedure, shortened: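 Luminescent readout (One-Glo luciferase, 30 min room temperature) followed 24 hr compound treatment at 37 C of rPXR cells plated 2,000 per well and preincubated 5hr; qHTS format with compounds delivered in DMSO.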
% is scaled to controls: 0 for no effect and ±100 for the full control effect.

Chain of Cytochrome P450 3A4 (Homo sapiens) (P08684 whole entry, looked up): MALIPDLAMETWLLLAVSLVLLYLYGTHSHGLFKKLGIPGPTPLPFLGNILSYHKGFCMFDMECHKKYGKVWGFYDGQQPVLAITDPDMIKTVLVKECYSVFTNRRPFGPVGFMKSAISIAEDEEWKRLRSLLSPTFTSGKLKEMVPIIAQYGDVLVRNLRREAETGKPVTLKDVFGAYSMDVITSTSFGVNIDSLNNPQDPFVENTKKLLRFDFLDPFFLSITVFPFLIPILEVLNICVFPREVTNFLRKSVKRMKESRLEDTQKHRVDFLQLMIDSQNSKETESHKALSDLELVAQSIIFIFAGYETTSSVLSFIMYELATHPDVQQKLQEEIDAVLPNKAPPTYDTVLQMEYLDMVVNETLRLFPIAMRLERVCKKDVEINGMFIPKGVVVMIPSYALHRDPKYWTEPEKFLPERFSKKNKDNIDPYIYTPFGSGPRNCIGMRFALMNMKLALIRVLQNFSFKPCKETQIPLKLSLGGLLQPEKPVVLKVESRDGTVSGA
Chain of Cytochrome P450 2D6 (Homo sapiens) (P10635 whole entry, looked up): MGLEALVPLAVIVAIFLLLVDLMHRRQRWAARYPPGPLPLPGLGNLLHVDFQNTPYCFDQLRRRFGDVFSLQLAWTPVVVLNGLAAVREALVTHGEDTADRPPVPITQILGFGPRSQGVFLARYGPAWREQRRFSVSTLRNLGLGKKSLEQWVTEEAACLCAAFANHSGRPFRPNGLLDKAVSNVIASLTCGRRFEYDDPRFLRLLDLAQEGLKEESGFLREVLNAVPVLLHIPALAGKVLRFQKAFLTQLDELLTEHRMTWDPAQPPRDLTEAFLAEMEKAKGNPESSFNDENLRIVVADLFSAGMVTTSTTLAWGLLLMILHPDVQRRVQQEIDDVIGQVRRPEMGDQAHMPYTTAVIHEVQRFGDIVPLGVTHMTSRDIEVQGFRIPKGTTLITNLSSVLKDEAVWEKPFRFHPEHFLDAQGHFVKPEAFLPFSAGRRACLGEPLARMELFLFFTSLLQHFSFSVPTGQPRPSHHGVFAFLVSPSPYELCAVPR
Chain of Voltage-gated inwardly rectifying potassium channel KCNH2 (Homo sapiens) (Q12809 whole entry, looked up): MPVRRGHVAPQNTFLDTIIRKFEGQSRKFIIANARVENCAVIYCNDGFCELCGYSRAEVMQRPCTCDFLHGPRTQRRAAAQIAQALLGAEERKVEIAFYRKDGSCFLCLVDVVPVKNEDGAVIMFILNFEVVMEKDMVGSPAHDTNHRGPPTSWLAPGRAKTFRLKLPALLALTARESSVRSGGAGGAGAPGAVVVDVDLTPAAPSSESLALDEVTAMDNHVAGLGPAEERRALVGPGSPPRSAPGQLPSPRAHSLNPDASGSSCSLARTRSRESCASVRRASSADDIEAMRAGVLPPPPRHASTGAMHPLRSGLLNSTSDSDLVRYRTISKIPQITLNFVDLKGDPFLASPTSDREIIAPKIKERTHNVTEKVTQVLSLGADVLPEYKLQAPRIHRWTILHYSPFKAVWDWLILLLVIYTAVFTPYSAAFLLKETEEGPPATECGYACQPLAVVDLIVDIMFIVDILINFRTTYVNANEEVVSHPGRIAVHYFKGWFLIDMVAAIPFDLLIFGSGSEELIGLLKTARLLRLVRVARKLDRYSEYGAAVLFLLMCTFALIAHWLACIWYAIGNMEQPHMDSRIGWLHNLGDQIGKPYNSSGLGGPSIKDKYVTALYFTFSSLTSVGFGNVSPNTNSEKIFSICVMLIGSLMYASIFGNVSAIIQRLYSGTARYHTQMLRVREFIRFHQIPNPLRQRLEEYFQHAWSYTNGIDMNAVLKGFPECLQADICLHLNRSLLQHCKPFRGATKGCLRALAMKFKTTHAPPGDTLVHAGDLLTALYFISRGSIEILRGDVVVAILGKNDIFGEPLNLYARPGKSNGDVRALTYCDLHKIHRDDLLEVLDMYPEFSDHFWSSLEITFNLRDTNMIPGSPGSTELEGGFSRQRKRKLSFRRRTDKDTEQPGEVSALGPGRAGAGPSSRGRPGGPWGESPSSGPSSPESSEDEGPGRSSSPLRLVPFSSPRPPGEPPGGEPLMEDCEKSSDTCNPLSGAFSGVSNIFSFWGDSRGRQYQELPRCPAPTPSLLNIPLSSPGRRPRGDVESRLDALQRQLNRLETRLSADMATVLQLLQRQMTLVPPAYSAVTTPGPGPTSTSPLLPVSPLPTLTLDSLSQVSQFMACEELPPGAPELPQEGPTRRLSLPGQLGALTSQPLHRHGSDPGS
Chain of Nuclear receptor subfamily 1 group I member 2 (Rattus norvegicus) (Q9R1A7 whole entry, looked up): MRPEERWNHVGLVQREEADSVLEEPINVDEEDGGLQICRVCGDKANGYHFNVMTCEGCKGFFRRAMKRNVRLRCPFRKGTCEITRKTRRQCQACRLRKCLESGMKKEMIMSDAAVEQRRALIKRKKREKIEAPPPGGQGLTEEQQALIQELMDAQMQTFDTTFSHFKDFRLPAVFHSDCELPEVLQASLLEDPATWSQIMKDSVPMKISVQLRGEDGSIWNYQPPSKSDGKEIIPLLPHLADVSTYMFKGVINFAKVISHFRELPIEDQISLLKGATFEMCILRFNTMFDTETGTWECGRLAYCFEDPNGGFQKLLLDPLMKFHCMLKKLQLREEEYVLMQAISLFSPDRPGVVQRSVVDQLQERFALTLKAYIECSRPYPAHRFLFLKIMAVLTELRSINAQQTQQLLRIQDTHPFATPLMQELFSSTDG
Chain of Cytochrome P450 2C9 (Homo sapiens) (P11712 whole entry, looked up): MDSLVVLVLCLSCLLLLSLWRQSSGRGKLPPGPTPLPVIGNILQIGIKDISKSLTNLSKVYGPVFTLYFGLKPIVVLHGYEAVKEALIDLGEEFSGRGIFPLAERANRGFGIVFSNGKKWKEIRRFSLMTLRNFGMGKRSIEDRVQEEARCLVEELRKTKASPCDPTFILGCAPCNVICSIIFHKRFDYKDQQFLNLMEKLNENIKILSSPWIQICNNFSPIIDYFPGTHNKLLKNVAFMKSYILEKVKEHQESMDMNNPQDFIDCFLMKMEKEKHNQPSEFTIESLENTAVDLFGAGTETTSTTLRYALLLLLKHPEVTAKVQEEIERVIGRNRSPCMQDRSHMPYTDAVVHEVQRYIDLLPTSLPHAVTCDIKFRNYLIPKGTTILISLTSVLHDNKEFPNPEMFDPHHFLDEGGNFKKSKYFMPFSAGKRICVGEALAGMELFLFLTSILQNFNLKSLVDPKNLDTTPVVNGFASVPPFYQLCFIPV
Chain of Cytochrome P450 1A2 (Homo sapiens) (P05177 whole entry, looked up): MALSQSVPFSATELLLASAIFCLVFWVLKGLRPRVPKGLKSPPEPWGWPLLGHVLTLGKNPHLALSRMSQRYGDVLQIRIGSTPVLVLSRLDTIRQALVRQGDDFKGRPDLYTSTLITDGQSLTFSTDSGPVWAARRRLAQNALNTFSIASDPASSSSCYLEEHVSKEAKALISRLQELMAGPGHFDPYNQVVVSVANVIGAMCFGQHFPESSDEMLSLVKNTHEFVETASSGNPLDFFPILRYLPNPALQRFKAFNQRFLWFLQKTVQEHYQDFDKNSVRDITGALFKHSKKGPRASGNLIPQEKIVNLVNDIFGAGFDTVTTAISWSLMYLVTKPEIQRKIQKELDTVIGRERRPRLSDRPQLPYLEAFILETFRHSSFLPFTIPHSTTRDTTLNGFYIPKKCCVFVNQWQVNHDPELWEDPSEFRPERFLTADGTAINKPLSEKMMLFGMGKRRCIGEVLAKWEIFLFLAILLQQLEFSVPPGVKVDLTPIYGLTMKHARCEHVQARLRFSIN
Chain of Cytochrome P450 2C19 (Homo sapiens) (P33261 whole entry, looked up): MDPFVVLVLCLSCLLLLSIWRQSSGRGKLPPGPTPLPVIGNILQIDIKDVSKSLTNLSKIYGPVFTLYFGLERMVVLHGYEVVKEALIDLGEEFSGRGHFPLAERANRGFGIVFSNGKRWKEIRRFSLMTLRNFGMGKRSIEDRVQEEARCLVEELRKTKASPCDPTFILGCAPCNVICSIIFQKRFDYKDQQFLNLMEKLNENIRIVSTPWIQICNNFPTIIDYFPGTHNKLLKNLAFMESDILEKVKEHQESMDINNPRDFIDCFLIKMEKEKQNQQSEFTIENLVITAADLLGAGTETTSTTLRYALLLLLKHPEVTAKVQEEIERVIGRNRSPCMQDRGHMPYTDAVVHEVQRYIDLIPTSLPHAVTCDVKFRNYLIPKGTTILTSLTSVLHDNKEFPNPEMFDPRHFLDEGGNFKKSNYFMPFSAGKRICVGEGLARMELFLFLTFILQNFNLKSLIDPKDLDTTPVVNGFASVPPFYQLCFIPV
Chain of Nuclear receptor subfamily 1 group I member 2 (Homo sapiens) (O75469 whole entry, looked up): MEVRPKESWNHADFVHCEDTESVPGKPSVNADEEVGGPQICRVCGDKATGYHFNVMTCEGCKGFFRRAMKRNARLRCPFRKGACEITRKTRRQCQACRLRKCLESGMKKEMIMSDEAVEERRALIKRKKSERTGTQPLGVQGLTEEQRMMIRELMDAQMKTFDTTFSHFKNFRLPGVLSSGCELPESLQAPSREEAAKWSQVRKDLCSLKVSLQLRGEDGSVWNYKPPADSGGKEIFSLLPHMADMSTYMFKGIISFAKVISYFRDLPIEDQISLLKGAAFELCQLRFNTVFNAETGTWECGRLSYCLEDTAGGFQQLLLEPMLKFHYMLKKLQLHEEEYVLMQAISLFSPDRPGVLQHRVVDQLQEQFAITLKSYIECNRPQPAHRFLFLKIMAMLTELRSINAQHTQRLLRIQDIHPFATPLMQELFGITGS
Chain of Thyrotropin-releasing hormone receptor (Homo sapiens) (P34981 whole entry, looked up): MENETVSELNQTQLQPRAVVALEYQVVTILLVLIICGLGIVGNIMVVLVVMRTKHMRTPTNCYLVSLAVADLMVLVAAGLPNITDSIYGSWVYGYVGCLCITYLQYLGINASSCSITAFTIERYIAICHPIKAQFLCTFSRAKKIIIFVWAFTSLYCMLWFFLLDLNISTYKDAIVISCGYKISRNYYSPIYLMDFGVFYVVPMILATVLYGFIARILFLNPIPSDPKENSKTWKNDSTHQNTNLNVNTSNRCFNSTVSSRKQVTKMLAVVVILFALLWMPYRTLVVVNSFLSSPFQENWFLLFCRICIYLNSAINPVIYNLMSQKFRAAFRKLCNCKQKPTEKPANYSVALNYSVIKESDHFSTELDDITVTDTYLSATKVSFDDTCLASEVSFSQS

CCN(CC)C(=O)c1ccc(O)c(OC)c1
inactive: outcome [1] | Potency [2] | outcome [3] | Potency [4] | outcome [5] | outcome [6] | Potency [7] | Potency [8] | Potency [9] | Potency [10] | Potency [11] | Potency [12] | Potency [13] | Potency [14] | Potency [15]

C=CCn1c(=O)n([C@@H]2O[C@H](CO)[C@@H](O)[C@H]2O)c2nc(N)[nH]c(=O)c21
inactive: outcome [1] | Potency [2] | outcome [3] | Potency [4] | outcome [5] | outcome [6] | Potency [7] | Potency [8] | Potency [9] | Potency [10] | Potency [11] | Potency [12] | Potency [14] | Potency [15]

Cn1ccc2cc3c(cc21)CCN3C(=O)Nc1cccnc1
inactive: activation [1] -0.003% [at 11.8 µM] | activity change, negative = cytotoxicity [2] 0% [at 19 µM] | caspase activation [3] 0.602% [at 19 µM] | activity change, negative = cytotoxicity [4] 5.05% [at 19 µM] | caspase-3/7 activation [5] -1.75% [at 19 µM] | activity change, negative = cytotoxicity [6] 1.32% [at 19 µM] | Potency [8] | activity change, negative = inhibition [10] -16.8% [at 23.6 µM] | activity change, negative = inhibition [14] 2.6% [at 15.8 µM]
active: Potency [7] 3.66 µM | Potency [16] 12.6 µM | Potency [9] 12.6 µM | Potency [13] 0.0791 µM

CCN1CCN(c2cc3c(cc2F)c(=O)c(C(=O)O)cn3C2CC2)CC1
inactive: outcome [1] | Potency [2] | outcome [3] | Potency [4] | outcome [5] | outcome [6] | Potency [7] | Potency [10] | Potency [11] | Potency [12] | Potency [13] | Potency [14] | Potency [15]

CCCCCCCCCCCl
active: Potency [13] 32.2 µM
inactive: outcome [1] | Potency [2] | outcome [3] | Potency [4] | outcome [5] | outcome [6] | Potency [7] | Potency [10] | Potency [11] | Potency [12] | Potency [14] | Potency [15]

OCCCCCCO
active: Potency [10] 36 µM | Potency [11] 12.8 µM | Potency [12] 40.4 µM | Potency [13] 40.4 µM
inactive: outcome [1] | Potency [2] | outcome [3] | Potency [4] | outcome [5] | outcome [6] | Potency [7] | Potency [14]

C=C(C)C(=O)OCCCCCCCCCCCCCCCCCC
inactive: activation [1] -0.148% [at 11.8 µM] | activity change, negative = cytotoxicity [2] -1.38% [at 19 µM] | caspase activation [3] -1.69% [at 19 µM] | activity change, negative = cytotoxicity [4] -0.104% [at 19 µM] | caspase-3/7 activation [5] 0.453% [at 19 µM] | activity change, negative = cytotoxicity [6] -0.0917% [at 19 µM] | activation [7] -0.119% [at 19 µM] | activity change, negative = inhibition [10] 2.34% [at 23.6 µM] | activity change, negative = inhibition [11] -16.6% [at 23.6 µM] | activity change, negative = inhibition [12] -1.15% [at 23.6 µM] | Potency [13] | activity change, negative = inhibition [14] -0.193% [at 15.8 µM] | activity change, negative = inhibition [15] 2.34% [at 23.6 µM]

COC(=O)[C@H]1[C@H]2C[C@@H]3c4[nH]c5cc(OC)ccc5c4CCN3C[C@H]2C[C@@H](OC(=O)COc2ccc(OC)cc2)[C@@H]1OC
inactive: outcome [1] | Potency [2] | outcome [3] | Potency [4] | outcome [5] | outcome [6] | Potency [7] | Potency [8]
active: Potency [9] 10 µM | Potency [10] 17.4 µM | Potency [12] 27.5 µM | Potency [14] 0.601 µM

CN(C)CCOC(c1ccc(Cl)cc1)c1ccccn1 (configuration not stated)
inactive: outcome [1] | Potency [2] | outcome [3] | Potency [4] | outcome [5] | outcome [6] | Potency [7] | Potency [8] | Potency [11] | Potency [12] | Potency [14]
active: Potency [10] 13.8 µM

Nc1cc(C(Cl)=C(Cl)Cl)c(S(N)(=O)=O)cc1S(N)(=O)=O
inactive: outcome [1] | Potency [2] | outcome [3] | Potency [4] | outcome [5] | outcome [6] | Potency [7] | max activation [16] -3.29% | Potency [8] | Potency [9] | Potency [13] | Potency [14]

C=CC(=O)OCCCCCC
inactive: outcome [1] | Potency [2] | outcome [3] | Potency [4] | outcome [5] | outcome [6] | Potency [7] | Potency [10] | Potency [11] | Potency [12] | Potency [13] | Potency [14] | Potency [15]

NC(=O)c1ncn([C@@H]2O[C@H](CO)[C@@H](O)[C@H]2O)c1N
inactive: outcome [1] | Potency [2] | outcome [3] | Potency [4] | outcome [5] | outcome [6] | Potency [7] | Potency [8] | Potency [9] | Potency [10] | Potency [11] | Potency [12] | Potency [13] | Potency [14] | Potency [15]

Nc1nc2c(ncn2CCC(CO)CO)c(=O)[nH]1
inactive: outcome [1] | Potency [2] | outcome [3] | Potency [4] | outcome [5] | outcome [6] | Potency [7] | max activation [16] 3.6% | Potency [8] | Potency [9] | Potency [10] | Potency [11] | Potency [12] | Potency [13] | Potency [14] | Potency [15]

CCn1cc(C(=O)O)c(=O)c2cc(F)c(N3CCN(C)CC3)cc21
inactive: activation [1] 0.129% [at 11.8 µM] | activity change, negative = cytotoxicity [2] 4.23% [at 19 µM] | caspase activation [3] -0.273% [at 19 µM] | activity change, negative = cytotoxicity [4] 6.37% [at 19 µM] | caspase-3/7 activation [5] 0.47% [at 19 µM] | activity change, negative = cytotoxicity [6] 0.0199% [at 19 µM] | activation [7] -5.92% [at 19 µM] | Potency [9]

CC(C)[N+](C)(C)CC(O)COc1cccc2ccccc12 (configuration not stated)
inactive: outcome [1] | Potency [2] | outcome [3] | Potency [4] | outcome [5] | outcome [6] | Potency [7] | Potency [8] | Potency [9] | Potency [12] | Potency [13] | Potency [14] | Potency [15]

CC(=O)c1ccc(C)cc1
inactive: outcome [1] | Potency [2] | outcome [3] | Potency [4] | outcome [5] | outcome [6] | Potency [7] | Potency [10] | Potency [11] | Potency [12] | Potency [13] | Potency [14] | Potency [15]
